Assay results reported in publication PMC7862700, “An all-to-all approach to the identification of sequence-specific readers for epigenetic DNA modifications on cytosine”.

What was measured:
Assay in all cases: DAPPL (digital affinity profiling via proximity ligation, sequencing); 10 mM Tris-HCl pH 7.5, 50 mM NaCl, 1 mM DTT, 4% glycerol, room temperature, 30 min; GST-TFs on glutathione beads, 16-mer random dsDNA library, 0.1% formaldehyde crosslink after washing; high values mean tight binding
Settings in all cases: protein: recombinant; tags: N-terminal GST; dsDNA, one strand shown
[1] = target: T1, FLI1 (Homo sapiens, UniProt Q01543 1-452)
T1 sequence: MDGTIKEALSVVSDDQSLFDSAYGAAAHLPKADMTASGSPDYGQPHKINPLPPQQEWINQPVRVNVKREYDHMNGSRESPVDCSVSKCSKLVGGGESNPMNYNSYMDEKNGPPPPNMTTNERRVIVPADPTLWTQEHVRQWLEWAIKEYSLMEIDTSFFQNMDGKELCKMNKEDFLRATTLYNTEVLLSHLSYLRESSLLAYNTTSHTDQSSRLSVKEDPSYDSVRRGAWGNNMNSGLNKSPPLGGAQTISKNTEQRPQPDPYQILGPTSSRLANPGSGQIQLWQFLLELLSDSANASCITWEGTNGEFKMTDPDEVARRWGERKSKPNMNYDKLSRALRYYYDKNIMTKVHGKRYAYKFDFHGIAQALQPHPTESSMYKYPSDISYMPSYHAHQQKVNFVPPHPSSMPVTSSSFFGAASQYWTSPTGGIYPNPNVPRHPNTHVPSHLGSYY
Method in brief: (§1)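 GST fusions of human transcription factors were expressed in yeast and captured with glutathione beads. Once given DNA barcodes and pooled alongside a tag-only sample, they were incubated for 30 min at room temperature with 200 nmole of a random double-stranded 16-mer DNA library in Tris/NaCl/DTT/glycerol buffer, then washed, crosslinked (0.1% formaldehyde), proximity-ligated, PCR-amplified and sequenced on an Illumina NextSeq500. The binding signal of each hexamer is its read frequency for a factor divided by its frequency for the tag-only sample.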

[2] = target: T2, ELK1 (Homo sapiens, UniProt P19419 1-428)
T2 sequence: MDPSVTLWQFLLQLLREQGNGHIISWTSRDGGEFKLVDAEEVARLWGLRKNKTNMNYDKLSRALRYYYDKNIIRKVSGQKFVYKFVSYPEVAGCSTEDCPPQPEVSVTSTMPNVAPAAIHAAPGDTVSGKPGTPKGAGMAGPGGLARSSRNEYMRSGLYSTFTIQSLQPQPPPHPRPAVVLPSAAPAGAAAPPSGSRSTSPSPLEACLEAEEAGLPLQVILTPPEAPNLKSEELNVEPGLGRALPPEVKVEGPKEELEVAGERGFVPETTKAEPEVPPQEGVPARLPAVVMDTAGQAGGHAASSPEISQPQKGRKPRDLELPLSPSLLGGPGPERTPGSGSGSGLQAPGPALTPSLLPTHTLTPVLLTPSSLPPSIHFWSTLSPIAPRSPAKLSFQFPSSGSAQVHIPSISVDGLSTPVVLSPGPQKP
Method in brief: as §1

[3] = target: T3, GABPA (Homo sapiens, UniProt Q06546 1-454)
T3 sequence: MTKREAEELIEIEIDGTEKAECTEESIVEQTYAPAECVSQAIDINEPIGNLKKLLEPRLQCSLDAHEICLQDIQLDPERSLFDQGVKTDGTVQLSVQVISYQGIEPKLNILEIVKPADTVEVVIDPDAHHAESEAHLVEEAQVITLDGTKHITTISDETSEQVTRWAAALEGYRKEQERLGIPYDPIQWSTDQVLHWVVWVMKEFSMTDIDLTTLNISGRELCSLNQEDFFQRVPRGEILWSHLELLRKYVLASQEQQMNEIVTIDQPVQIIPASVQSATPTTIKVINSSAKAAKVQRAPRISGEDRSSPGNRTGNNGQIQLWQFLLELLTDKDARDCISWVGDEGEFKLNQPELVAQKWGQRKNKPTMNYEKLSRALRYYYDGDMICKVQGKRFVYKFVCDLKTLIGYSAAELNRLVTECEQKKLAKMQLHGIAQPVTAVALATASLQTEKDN
Method in brief: as §1

[4] = target: T4, ERG (Homo sapiens, UniProt P11308 1-479)
T4 sequence: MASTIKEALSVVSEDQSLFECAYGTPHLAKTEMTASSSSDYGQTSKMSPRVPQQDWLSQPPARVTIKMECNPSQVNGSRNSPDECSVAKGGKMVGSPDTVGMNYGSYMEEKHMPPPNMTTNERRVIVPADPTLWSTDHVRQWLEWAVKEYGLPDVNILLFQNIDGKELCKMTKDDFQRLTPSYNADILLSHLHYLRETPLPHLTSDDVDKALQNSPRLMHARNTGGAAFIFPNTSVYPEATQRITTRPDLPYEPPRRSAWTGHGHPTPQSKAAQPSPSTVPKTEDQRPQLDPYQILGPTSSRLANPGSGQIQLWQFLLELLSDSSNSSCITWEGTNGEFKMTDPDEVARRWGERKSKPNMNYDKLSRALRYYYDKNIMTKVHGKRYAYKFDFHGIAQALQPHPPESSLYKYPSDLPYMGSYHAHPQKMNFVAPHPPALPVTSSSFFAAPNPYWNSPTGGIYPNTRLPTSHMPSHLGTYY
Method in brief: as §1

[5] = target: ELF1 (Homo sapiens, UniProt P32519 1-619)
Method in brief: as §1

[6] = target: T5, EHF (Homo sapiens, UniProt Q9NZC4 1-300)
T5 sequence: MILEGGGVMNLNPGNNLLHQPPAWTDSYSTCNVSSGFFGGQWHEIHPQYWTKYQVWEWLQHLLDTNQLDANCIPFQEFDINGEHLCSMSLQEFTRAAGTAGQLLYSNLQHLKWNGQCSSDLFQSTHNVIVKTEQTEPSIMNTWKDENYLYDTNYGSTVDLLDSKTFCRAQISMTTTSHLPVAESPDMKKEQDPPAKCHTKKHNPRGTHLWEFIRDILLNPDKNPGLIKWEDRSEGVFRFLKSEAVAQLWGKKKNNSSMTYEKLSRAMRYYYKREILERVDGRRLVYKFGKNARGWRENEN
Method in brief: as §1

[7] = target: SPI1 (Homo sapiens, UniProt P17947 1-270)
Method in brief: as §1

[8] = target: SPIB (Homo sapiens, UniProt Q01892 1-262)
Method in brief: as §1

[9] = target: T6, ELK3 (Homo sapiens, UniProt P41970 1-407)
T6 sequence: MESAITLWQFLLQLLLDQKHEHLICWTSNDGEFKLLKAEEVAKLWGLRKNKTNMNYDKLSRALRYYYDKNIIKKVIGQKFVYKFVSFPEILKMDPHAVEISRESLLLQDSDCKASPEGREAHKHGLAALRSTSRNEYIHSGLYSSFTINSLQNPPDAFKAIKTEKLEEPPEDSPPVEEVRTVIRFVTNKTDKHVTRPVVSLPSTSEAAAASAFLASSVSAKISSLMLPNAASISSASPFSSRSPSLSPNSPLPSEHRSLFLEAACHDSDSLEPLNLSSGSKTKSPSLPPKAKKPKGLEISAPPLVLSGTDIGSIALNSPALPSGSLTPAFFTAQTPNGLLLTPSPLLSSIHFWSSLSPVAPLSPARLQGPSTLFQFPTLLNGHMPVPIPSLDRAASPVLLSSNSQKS
Method in brief: as §1

SPIB, sequence (Q01892 whole entry): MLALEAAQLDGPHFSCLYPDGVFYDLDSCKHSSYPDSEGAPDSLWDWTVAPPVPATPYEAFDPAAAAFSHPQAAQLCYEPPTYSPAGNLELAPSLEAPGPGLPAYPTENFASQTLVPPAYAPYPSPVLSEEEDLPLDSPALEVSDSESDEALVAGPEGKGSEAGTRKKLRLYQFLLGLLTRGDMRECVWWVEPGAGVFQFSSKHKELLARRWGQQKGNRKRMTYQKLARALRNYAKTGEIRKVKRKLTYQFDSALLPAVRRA
ELF1, sequence (P32519 whole entry): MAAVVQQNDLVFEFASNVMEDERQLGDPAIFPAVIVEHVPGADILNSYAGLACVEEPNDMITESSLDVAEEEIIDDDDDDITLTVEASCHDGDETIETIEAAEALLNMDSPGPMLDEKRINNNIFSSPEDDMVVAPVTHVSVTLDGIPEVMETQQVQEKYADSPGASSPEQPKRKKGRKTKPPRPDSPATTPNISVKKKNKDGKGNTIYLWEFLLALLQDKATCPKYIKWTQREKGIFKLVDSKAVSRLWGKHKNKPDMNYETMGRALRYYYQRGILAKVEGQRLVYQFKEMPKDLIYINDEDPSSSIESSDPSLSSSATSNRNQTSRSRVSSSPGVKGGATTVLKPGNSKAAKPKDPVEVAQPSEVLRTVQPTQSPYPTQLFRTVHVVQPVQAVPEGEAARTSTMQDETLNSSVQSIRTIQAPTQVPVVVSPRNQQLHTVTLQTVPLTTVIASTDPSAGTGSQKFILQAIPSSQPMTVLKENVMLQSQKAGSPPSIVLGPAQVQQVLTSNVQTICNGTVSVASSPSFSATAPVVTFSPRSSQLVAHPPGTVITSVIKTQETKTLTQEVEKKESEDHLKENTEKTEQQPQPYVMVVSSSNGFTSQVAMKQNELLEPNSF

Row | Sequence | binding signal [1] | binding signal [2] | binding signal [3] | binding signal [4] | binding signal [5] | binding signal [6] | binding signal [7] | binding signal [8] | binding signal [9]
1 | AGTGGC | 1.31 fold enrichment (6-mer frequency, TF over GST control) | 1.19 fold enrichment (6-mer frequency, TF over GST control) | 1.2 fold enrichment (6-mer frequency, TF over GST control) | 1.28 fold enrichment (6-mer frequency, TF over GST control) | 1.23 fold enrichment (6-mer frequency, TF over GST control) | 1.4 fold enrichment (6-mer frequency, TF over GST control) | 1.75 fold enrichment (6-mer frequency, TF over GST control) | 1.3 fold enrichment (6-mer frequency, TF over GST control) | 1.31 fold enrichment (6-mer frequency, TF over GST control)
2 | GTCACT | 1.1 fold enrichment (6-mer frequency, TF over GST control) | 1.07 fold enrichment (6-mer frequency, TF over GST control) | 1.08 fold enrichment (6-mer frequency, TF over GST control) | 1.13 fold enrichment (6-mer frequency, TF over GST control) | 1.1 fold enrichment (6-mer frequency, TF over GST control) | 1.15 fold enrichment (6-mer frequency, TF over GST control) | 1.19 fold enrichment (6-mer frequency, TF over GST control) | 1.21 fold enrichment (6-mer frequency, TF over GST control) | 1.06 fold enrichment (6-mer frequency, TF over GST control)
3 | GGTCTA | 1.12 fold enrichment (6-mer frequency, TF over GST control) | 1.05 fold enrichment (6-mer frequency, TF over GST control) | 1.06 fold enrichment (6-mer frequency, TF over GST control) | 1.08 fold enrichment (6-mer frequency, TF over GST control) | 1.05 fold enrichment (6-mer frequency, TF over GST control) | 1.23 fold enrichment (6-mer frequency, TF over GST control) | 1.02 fold enrichment (6-mer frequency, TF over GST control) | 1.05 fold enrichment (6-mer frequency, TF over GST control) | 1.24 fold enrichment (6-mer frequency, TF over GST control)
4 | AGTTAA | 1.02 fold enrichment (6-mer frequency, TF over GST control) | 1.09 fold enrichment (6-mer frequency, TF over GST control) | 1.05 fold enrichment (6-mer frequency, TF over GST control) | 1.12 fold enrichment (6-mer frequency, TF over GST control) | 1.01 fold enrichment (6-mer frequency, TF over GST control) | 1.08 fold enrichment (6-mer frequency, TF over GST control) | 1.13 fold enrichment (6-mer frequency, TF over GST control) | 1.08 fold enrichment (6-mer frequency, TF over GST control) | 1.04 fold enrichment (6-mer frequency, TF over GST control)
